Measured values reported in PubChem BioAssay (NCI).
This is part of a sample that, as a whole, favours compounds with a hit. Of some 79,000 tested, about 15% had one in any assay. Active and inactive are the calls of the source. Cut-off read from the data, not from the text of the source: active = growth inhibition above about 70%; inactive = the rest.

Experiments:
[1] = NCI Yeast Anticancer Drug Screen. Data for the rad50 strain (AID 155);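 note: 0% = growth of vehicle-only cultures of the same strain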; details: S. cerevisiae rad50 strain growth inhibition, hits give high values
How it was run: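 Compounds were tested on a yeast strain with an engineered DNA damage repair alteration; the reported value is growth inhibition normalised to vehicle treatment.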

[2] = NCI Yeast Anticancer Drug Screen. Data for the mec2-1 strain (AID 157); details: S. cerevisiae mec2-1 strain, hits give high values
How it was run: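 Test agents were screened against the mec2-1 yeast strain, with defined DNA repair or cell cycle alteration. Growth was scored as inhibition against vehicle-only controls.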

[3] = NCI Yeast Anticancer Drug Screen. Data for the sgs1 mgt1 strain (AID 161);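 note: 0% = growth of cultures given vehicle only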; details: S. cerevisiae sgs1 mgt1 strain, hits give high values
How it was run: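 Test agents were incubated with a DNA-repair-mutant yeast strain. Growth was then read and compared against vehicle-treated controls.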

[4] = NCI Yeast Anticancer Drug Screen. Data for the cln2 rad14 strain (AID 165);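 note: 0% = growth equal to vehicle treated cultures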; details: S. cerevisiae cln2 rad14 strain, hits give high values
How it was run: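 Growth of compound-exposed yeast (cln2 rad14 genotype) measured and expressed as inhibition relative to vehicle.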

[5] = NCI Yeast Anticancer Drug Screen. Data for the bub3 strain (AID 167); details: S. cerevisiae bub3 mutant strain, hits give high values
How it was run: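 Growth of a checkpoint-deficient yeast mutant is measured after compound exposure. Values represent inhibition relative to vehicle.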

[6] = NCI Yeast Anticancer Drug Screen. Data for the mlh1 rad18 strain (AID 175); details: S. cerevisiae mlh1 rad18 strain growth inhibition, hits give high values
How it was run: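 In this whole-cell yeast screen, a strain with altered DNA damage repair is challenged with compound, and its growth is measured against matched vehicle-treated controls.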

[7] = at 5.0 µM (retest, dose inferred, filed as 0.5)
[8] = at 50.0 µM (retest, dose inferred, filed as 5.0)

Measured: growth inhibition

CCCOC(=O)C1CCCCC1C(=O)OCCC (configuration not stated)
active: [4]; at 50.0 µM 71.2%
inactive: [1]; [7] 7% | [1]; [8] -17% | [1]; at 50.0 µM 0.8% | [2]; [7] -1% | [2]; [8] -15% | [2]; at 50.0 µM 18.3% | [3]; [7] -2% | [3]; [8] 16% | [3]; at 50.0 µM -10.1% | [4]; [7] -4% | [4]; [8] 14% | [5]; [7] 1% | [5]; [8] -2% | [5]; at 50.0 µM 5.3% | [6]; [7] -7% | [6]; [8] -4% | [6]; at 50.0 µM -12.7%

CC(C)c1cc2c(cc1O)C[C@@]1(O)CCCC(C)(C)C1CC2 (some centres not stated)
inactive: [1]; [7] 8% | [2]; [7] 3% | [3]; [7] 3% | [4]; [7] -16% | [5]; [7] 7% | [6]; [7] 10%
active: [1]; [8] 97% | [1]; at 50.0 µM 90.6% | [2]; [8] 97% | [2]; at 50.0 µM 92.3% | [3]; [8] 92% | [3]; at 50.0 µM 91.2% | [4]; [8] 96% | [4]; at 50.0 µM 90% | [5]; [8] 96% | [5]; at 50.0 µM 91.2% | [6]; [8] 95% | [6]; at 50.0 µM 90.2%

COC(=O)c1ccc(Cl)c(Cl)c1
inactive: [1]; [7] 1% | [1]; [8] 20% | [1]; at 50.0 µM 8.2% | [2]; [7] -2% | [2]; [8] 2% | [2]; at 50.0 µM 6.75% | [3]; [7] 2% | [3]; [8] 11% | [3]; at 50.0 µM 11.8% | [4]; [7] 1% | [4]; [8] 0% | [5]; [7] 12% | [5]; [8] 13% | [5]; at 50.0 µM 22% | [6]; [7] 1% | [6]; [8] 17% | [6]; at 50.0 µM -0.65%
active: [4]; at 50.0 µM 75.3%

CCc1cccc(C)c1NC(=O)C(=O)CC(=O)c1ccccc1Cl
inactive: [1]; [7] 0% | [1]; [8] -1% | [2]; [7] -1% | [2]; [8] 3% | [2]; at 50.0 µM 24.7% | [3]; [7] -4% | [3]; [8] 0% | [3]; at 50.0 µM 43.8% | [4]; [7] -6% | [4]; [8] 5% | [4]; at 50.0 µM -12.6% | [5]; [7] -2% | [5]; [8] -2% | [5]; at 50.0 µM 24.4% | [6]; [7] -8% | [6]; [8] 0% | [6]; at 50.0 µM 31.1%
active: [1]; at 50.0 µM 72%

Oc1cc(CNCc2ccccc2)c(O)c(CNCc2ccccc2)c1
inactive: [1]; [7] 10% | [1]; [8] 10% | [1]; at 50.0 µM -4% | [2]; [7] 17% | [2]; [8] 24% | [2]; at 50.0 µM 31.9% | [3]; [7] 5% | [3]; [8] 11% | [3]; at 50.0 µM 5.25% | [4]; [7] 3% | [4]; [8] -13% | [4]; at 50.0 µM 38.2% | [5]; [7] -1% | [5]; [8] -4% | [5]; at 50.0 µM 1.95% | [6]; [7] 8% | [6]; [8] 15% | [6]; at 50.0 µM 17%

CCc1cc(/C=C\c2ccnc3ccccc23)ccc1N(C)C
inactive: [1]; [7] -1% | [2]; [7] -17% | [3]; [7] -1% | [4]; [7] -12% | [5]; [7] -6% | [6]; [7] -8%
active: [1]; [8] 99% | [1]; at 50.0 µM 98.2% | [2]; [8] 91% | [2]; at 50.0 µM 98.4% | [3]; [8] 95% | [3]; at 50.0 µM 98.3% | [4]; [8] 81% | [4]; at 50.0 µM 93.5% | [5]; [8] 93% | [5]; at 50.0 µM 98.1% | [6]; [8] 97% | [6]; at 50.0 µM 98%

O=C(NNc1ccccc1)c1ccc([N+](=O)[O-])cc1
inactive: [1]; [7] 31% | [2]; [7] 10% | [3]; [7] 34% | [4]; [7] 20% | [5]; [7] 25% | [6]; [7] 32%
active: [1]; [8] 95% | [1]; at 50.0 µM 99% | [2]; [8] 96% | [2]; at 50.0 µM 99.2% | [3]; [8] 97% | [3]; at 50.0 µM 99% | [4]; [8] 96% | [4]; at 50.0 µM 92% | [5]; [8] 96% | [5]; at 50.0 µM 99.6% | [6]; [8] 97% | [6]; at 50.0 µM 98.7%

O=[N+]([O-])c1ccc(O)c(-c2ccccc2)c1
inactive: [1]; [7] 3% | [2]; [7] -31% | [3]; [7] 6% | [4]; [7] 6% | [5]; [7] -2% | [6]; [7] 5%
active: [1]; [8] 99% | [1]; at 50.0 µM 99.3% | [2]; [8] 99% | [2]; at 50.0 µM 99.7% | [3]; [8] 99% | [3]; at 50.0 µM 98.8% | [4]; [8] 99% | [4]; at 50.0 µM 98.7% | [5]; [8] 98% | [5]; at 50.0 µM 99.2% | [6]; [8] 99% | [6]; at 50.0 µM 99.2%

CC1CCC(C(O)(C(=O)O)C2CCC(C)CC2)CC1 (configuration not stated)
inactive: [1]; [7] 23% | [1]; [8] 30% | [1]; at 50.0 µM 37.9% | [2]; [7] 26% | [2]; [8] 39% | [2]; at 50.0 µM 19.3% | [3]; [7] 34% | [3]; [8] 61% | [3]; at 50.0 µM 10.2% | [4]; [8] 57% | [4]; at 50.0 µM 47.6% | [5]; [7] 25% | [5]; [8] -73% | [5]; at 50.0 µM 49.1% | [6]; [7] 15% | [6]; [8] 23% | [6]; at 50.0 µM 49.7%
active: [4]; [7] 78%
